D2 ag-1: Beta-Arrestin HTS for Positive Allosteric Modulators of the Human D2 Dopamine Receptor: Agonists; D(2) dopamine receptor (Homo sapiens), P14416; DiscoveRx PathHunter D2 beta-arrestin, luminescence, 90 min; 100% = 57 uM dopamine signal; activation, % (test concentration not listed); 360,000 tested, 0.084% active; in the data active = activation above about 40%; inconclusive = between about 15% and that limit
Target sequence (P14416 whole entry, looked up): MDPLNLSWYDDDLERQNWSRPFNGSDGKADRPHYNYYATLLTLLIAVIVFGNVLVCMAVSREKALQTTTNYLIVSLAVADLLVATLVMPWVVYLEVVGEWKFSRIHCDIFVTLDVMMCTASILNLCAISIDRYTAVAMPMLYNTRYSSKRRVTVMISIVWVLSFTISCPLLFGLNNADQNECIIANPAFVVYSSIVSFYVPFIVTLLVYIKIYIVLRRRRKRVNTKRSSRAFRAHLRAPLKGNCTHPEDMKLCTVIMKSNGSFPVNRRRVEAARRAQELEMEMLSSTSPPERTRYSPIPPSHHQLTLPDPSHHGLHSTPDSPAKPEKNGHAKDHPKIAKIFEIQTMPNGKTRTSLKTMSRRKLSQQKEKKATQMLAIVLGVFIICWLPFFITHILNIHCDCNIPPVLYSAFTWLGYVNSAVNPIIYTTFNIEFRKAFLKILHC
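DiscoveRx PathHunter D2 beta-arrestin cells (2,100/well) attached overnight, then compound-stimulated 90 min at 37 C in HBSS/10 mM HEPES/0.1% Tween-20 buffer; beta-galactosidase complementation read by luminescence after 1 h at ambient temperature. Dopamine 57 uM final (EC100) as control.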
D2 PAM-1: HTS Assay for Positive Allosteric Modulators of the Human D2 Dopamine Receptor: Primary Screen for Potentiators; D(2) dopamine receptor (Homo sapiens), P14416; HEK293 T-REx D2, calcium flux, EC20 dopamine potentiation; potentiation, % at 10 µM; 340,000 tested, 0.34% active; AID 485347, 2010;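 active = potentiation over 3 SD above the plate norm, cut at about 30% in these data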
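Tetracycline-induced HEK293 T-REx cells force-coupled to calcium signalling expressed D2; compounds were pin-added after a 10 s baseline, read kinetically 180 s, then an EC20 dopamine challenge followed with a further 180 s calcium read.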
D2 ag-2: HTS Assay for Allosteric Agonists of the Human D2 Dopamine Receptor: Primary Screen for Agonists. AID 485358, 2010. activation, % at 2 µM. HEK293 T-REx D2 cells, calcium flux agonist mode. D(2) dopamine receptor (Homo sapiens), P14416. 340,000 tested, 0.53% active;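 active = activation over 3 SD above normal in the single-dose calcium agonist read, cut at about 30% in these data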
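In this primary screen, compounds producing a positive calcium signal within 180 s of addition to tetracycline-induced, force-coupled HEK293 Trex D2 cells are flagged; cells are dye-loaded with a no-wash calcium kit beforehand.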
D2 PAM-2: Beta-Arrestin HTS for Positive Allosteric Modulators of the Human D2 Dopamine Receptor: Potentiators; 360,000 tested, 0.23% active; potentiation, % (test concentration not listed); DiscoveRx D2 beta-arrestin cells, luminescence, 90 min; 100% = 57 uM dopamine signal; D(2) dopamine receptor (Homo sapiens), P14416; in the data active = potentiation above about 50%; inconclusive = mostly about 30% to 49%
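PathHunter beta-arrestin assay in DiscoveRx D2 cells. Compounds were added with an EC20 of dopamine (50 nM final) for 90 min at 37 deg C. Luminescence was read 1 h after detection reagent, with 57 uM dopamine as the EC100 control.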
D2 antag: HTS Assay for Allosteric Antagonists of the Human D2 Dopamine Receptor: Primary Screen for Antagonists. D(2) dopamine receptor (Homo sapiens), P14416. HEK293 TREx D2 cells, calcium flux, dopamine EC80. inhibition, % at 10 µM. 340,000 tested, 2% active; in the data active = inhibition above about 30%; inactive = below that, where a call was filed
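Cells plated overnight at 30 C with tetracycline; no-wash calcium dye, 30–90 min RT; 10 s baseline; compound pinned; 180 s read; EC80 dopamine added; another 180 s read.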
D3 ag: qHTS of D3 Dopamine Receptor Agonist: D3 Dopamine Receptor B-arrestin Agonist Confirmatory Assay; DiscoveRx D3 beta-arrestin cells, luminescence, 90 min; Potency, µM (titrated, usually from 76.9 µM), usual class: activators; shares compounds with D2 ag-2; 2,300 tested, 4% active; also: nearly all actives have a fitted effect of over 70% in size
D2 ag-3: qHTS of D3 Dopamine Receptor Agonist: D2 Dopamine Receptor B-arrestin Agonist Counterscreen. AID 720507, 2013. shares compounds with D2 ag-2. Potency, µM (titrated, usually from 76.9 µM), hits mostly activators. DiscoveRx PathHunter D2 beta-arrestin, luminescence, 90 min; response scale: percent relative to full dopamine signal. 2,300 tested, 5.9% active; also: nearly all actives have a fitted effect of over 70% in size
Large screens that a line does not name were inactive (follow-up assays come after a bar, where shown). This is a sample that favours compounds with a hit; in the whole collection about 2.4% have one here. Unless noted, calls follow the shape of the dose curve; as a rule, active = well fitted activation curve with a large enough effect; inconclusive = small, poorly fitted or top-dose-only effect; inactive = flat fitted curve, though single readings scatter.

CCCCN1CC(COCc2ccccc2)Oc2cccc(Oc3ccc(F)cc3)c2S1(=O)=O (stereo not given)	none (no result: D2 PAM-1, D2 ag-2, D2 antag)
Brc1cccc(OCCN2CCOCC2)c1	none
CCN(CC(=O)Nc1ccc(OC)cc1)C(=O)Cc1ccc(OC)c(S(=O)(=O)N2CCOCC2)c1	none | D3 ag inactive | D2 ag-3 inactive
COc1ccccc1/C=C/CN1CCN(c2ccccc2)CC1	D2 ag-2 77, D2 antag 77 | D3 ag inactive | D2 ag-3 inconclusive
CN(CCNC(=O)C1CCC(=O)N(Cc2ccc(Cl)cc2)C1)CCc1ccccc1 (stereo not given)	D2 ag-2 45 | D3 ag inactive | D2 ag-3 inactive
O=C(C1CCCN(Cc2ccc3c(c2)OCO3)C1)N1CCCC1 (stereo not given)	none
O=C(NC1CCCCC1)c1cc(C2CC2)nn1-c1ccccc1	none (no result: D2 PAM-1, D2 ag-2, D2 antag) | D3 ag inactive | D2 ag-3 inactive
CC(C)NC[C@@H](O)c1ccc(O)c(O)c1	none | D3 ag inconclusive | D2 ag-3 inactive
COc1cc(C#Cc2c(-c3ccccc3OC)oc3ccccc23)cc(OC)c1	none | D3 ag inactive | D2 ag-3 inactive
O=C(c1cccc(F)c1F)N1CCCc2ccccc21	none
CCCn1c(/C=C/c2ccco2)nc2ccccc21	none | D3 ag inactive | D2 ag-3 inactive
COc1ccc(F)cc1CN1CCN(c2cc(C)nc3c4c(C)cc(C)nc4nn23)CC1	none (no result: D2 ag-1, D2 PAM-2)
CC(=O)Nc1ccc(OCC(O)CN2CCN(c3cccc(Cl)c3)CC2)cc1 (stereo not given)	D2 ag-1 inconclusive, D2 ag-2 76, D2 antag 83 | D3 ag inconclusive | D2 ag-3 inconclusive
COC(=O)c1ccc(NC(=O)CSCc2ccccc2)cc1	none
COc1ccc(C(=O)Nc2ccc(-c3nc4ccccc4s3)c(Cl)c2)cc1Cl	none (no result: D2 ag-1, D2 PAM-2, D2 antag)
C=CCn1c(SCc2cc(=O)n3cc(C)ccc3n2)nnc1-c1ccc(F)cc1	none
Cc1ccc(OCC(O)CN2CCN(c3ccccn3)CC2)c(C)c1 (stereo not given)	D2 ag-1 inconclusive, D2 ag-2 71, D2 antag 64 | D3 ag inconclusive | D2 ag-3 inconclusive
CCN(C(=O)CSc1ncccn1)c1c(N)n(Cc2ccccc2)c(=O)[nH]c1=O	none | D3 ag inactive | D2 ag-3 inactive
Cn1c2ccccc2c(=O)c2c(=O)n(Cc3ccco3)c(-c3ccc(F)cc3)nc21	none
CC(Oc1cccnc1[N+](=O)[O-])C(=O)N1CCc2ccccc21 (stereo not given)	none (no result: D2 PAM-1, D2 ag-2, D2 antag)
COc1ccc(-c2cc(C)no2)cc1S(=O)(=O)N1CCOc2ccc(C)cc21	none
COC(=O)CCN(C(=O)C12CC3CC(CC(C3)C1)C2)c1ccccn1	D2 ag-1 inconclusive, D2 ag-2 69, D2 PAM-2 inconclusive, D2 antag 33 | D3 ag inactive | D2 ag-3 inconclusive
COCCN(CCOC)C(=O)C1CCCN(S(=O)(=O)c2ccc(NC(=O)OC)cc2)C1 (stereo not given)	none
CC(C)(C)SCCNC(=O)c1ccc(CN2CCc3ccccc3C2)cc1	D2 ag-2 34 | D3 ag inactive | D2 ag-3 inactive
C[C@H](CO)N1C[C@H](C)[C@H](CN(C)C(=O)NC2CCCCC2)Oc2cc(-c3cccnc3)ccc2S1(=O)=O	none (no result: D2 PAM-1, D2 ag-2, D2 antag)
O=C(COc1ccccc1Cl)NNC(=O)Cn1[nH]c(=O)c2ccccc2c1=O	none | D3 ag inactive | D2 ag-3 inactive
Cc1nn(C)c(C)c1/C=C(/C(=O)C(C)C)n1cncn1	none | D3 ag inactive | D2 ag-3 inactive
CCN1C(=O)/C(=C/C=C2\N(CC)c3cc(S(=O)(=O)N(C)C)ccc3N2c2ccccc2)SC1=S	none | D3 ag inactive | D2 ag-3 inactive
O=c1ccn(CCc2c[nH]c3ccccc23)c2c1CCCC2	D2 ag-2 43 | D3 ag inactive | D2 ag-3 inactive
Cc1ccc(NC2=NCC(=O)N2Cc2cccs2)cc1C	none (no result: D2 PAM-1, D2 ag-2, D2 antag) | D3 ag inactive | D2 ag-3 inactive
COc1cccc(N2CC(=O)N(NC(=O)CSc3nc(C)cc(C)c3C#N)CC2=O)c1	D2 ag-2 43 | D3 ag inactive | D2 ag-3 inactive
Cc1ccccc1OCCC(=O)OCC(=O)NNC(=O)c1cccs1	none (no result: D2 PAM-1, D2 ag-2, D2 antag) | D3 ag inactive | D2 ag-3 inactive
OCC[C@H]1C[C@@H](O)[C@H](O)[C@@]2(Cc3ccccc3CO2)O1	none | D3 ag inactive | D2 ag-3 inactive
O=C(Nc1ccccc1C(F)(F)F)C(O)(c1ccccc1)C1CCCCC1 (stereo not given)	none | D3 ag inactive | D2 ag-3 inactive
CCN(CC)S(=O)(=O)c1cccc(S(=O)(=O)N2CCCCC2)c1	D2 ag-2 36 | D3 ag inactive | D2 ag-3 inactive
CCc1ccc2oc(-c3cc(NC(=O)c4cccnc4)cc(C)c3O)nc2c1	none (no result: D2 ag-1, D2 PAM-2, D2 antag)
O=[N+]([O-])c1ccc(Cl)c(CN2CCN(c3ncccn3)CC2)c1	D2 antag 33 | D3 ag inactive | D2 ag-3 inactive
CCCNC(=O)C1(C)CCN1C(=O)Cc1ccc(C(C)(C)C)cc1 (stereo not given)	none (no result: D2 PAM-1, D2 ag-2, D2 antag)
O=C(c1ccc(Br)o1)N1CCN(Cc2ccc3c(c2)OCO3)CC1	D2 ag-2 70, D2 antag 58 | D3 ag inactive | D2 ag-3 inactive
C=CCC1Cc2c(cccc2[N+](=O)[O-])C(CC=C)N1 (stereo not given)	D2 ag-1 inconclusive, D2 ag-2 50, D2 PAM-2 inconclusive, D2 antag 36 | D3 ag inconclusive | D2 ag-3 22µM
CCc1ccc(NC(=O)c2ccc3[nH]c(C)c(C)c3c2)cc1	none (no result: D2 ag-1, D2 PAM-2, D2 antag)
CS(=O)(=O)N(CCCC(=O)N1CCCCCC1)c1cccc(Cl)c1	none | D3 ag inactive | D2 ag-3 inactive
CC(=O)c1cccc(OCC(O)CNCCOc2ccc(C)cc2)c1 (stereo not given)	D2 ag-2 53, D2 antag 42 | D3 ag inactive | D2 ag-3 inactive
CCC(C)Nc1nc2c(c(=O)n(C)c(=O)n2C)n1Cc1cccc(C)c1 (stereo not given)	none
CCC(=O)N1C(Cc2ccccc2)COC1(C)C (stereo not given)	D2 ag-2 41 | D3 ag inactive | D2 ag-3 inactive

Screens deposited in PubChem BioAssay by National Center for Advancing Translational Sciences (NCATS).
